The values that follow come from PubChem BioAssay (EPA / NIEHS).

Assay [1] can be described thus: APR_HepG2_CellLoss_72hr: Apredica 72-hour HepG2 Assay for Cell Loss (AID 2282915). The note with it: high-content imaging. The gist of the method:
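HepG2 cells exposed 72 h to compound at 0.39–200 uM (10 concentrations, duplicate) in 0.5% DMSO. Fixed with 3.7% formaldehyde and Hoechst 33342-stained. Imaged at 20x; nuclear count gives cell number, fitted bidirectionally versus DMSO.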

Assay [2] is described as follows: APR_HepG2_P-H2AX_72hr: Apredica 72-hour HepG2 Assay for H2AX Phosphorylation (AID 2282916).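 Also: phospho-histone H2A.x immunostain intensity per cell marking DNA damage.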 The note with it: imaging, actives raise or lower the signal. In short, it runs like this:
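HepG2; cpd 0.39–200 uM ×10 conc, duplicates; 0.5% DMSO; 72 hr. Fix 3.7% formaldehyde 30 min RT, 0.5% Triton X-100 10 min. Anti-phospho-H2A.x 1:200 + Hoechst 2 ug/mL, 60 min RT; ArrayScan imaging.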

A short description of assay [3]: APR_HepG2_MitoMembPot_72hr: Apredica 72-hour HepG2 Assay for Mitochondrial Membrane Potential (AID 2282917). The note with it: imaging, actives raise or lower the signal. In short, it runs like this: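 HepG2 cells dosed 72 hr with compound at 0.39–200 uM in duplicate, 0.5% v/v DMSO final. Mitochondria stained with 250 nM MitoTracker Red CMXRos for 30 min before formaldehyde fixation, imaged by high-content fluorescence; bidirectional fit versus DMSO.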

The nature of assay [4]: APR_HepG2_MitoticArrest_72hr: Apredica 72-hour HepG2 Assay for Mitotic Arrest (AID 2282918). The settings on record: high-content imaging, actives raise or lower the signal. In short, it runs like this: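 HepG2 cells treated 72 h at 0.39–200 uM, 0.5% DMSO final; formaldehyde-fixed, stained with Hoechst 33342 and phospho-histone H3 antibody, imaged by high-content fluorescence; bidirectional fit versus DMSO.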

Assay [5] in a line: APR_HepG2_MicrotubuleCSK_72hr: Apredica 72-hour HepG2 Assay for Microtubule CSK Stabilty (AID 2282919). The settings on record: HepG2 microtubule cytoskeleton, high-content imaging, actives raise or lower the signal. In short, it runs like this: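 HepG2 cells were exposed 72 hr to compound at 0.39–200 uM in duplicate (0.5% DMSO final), then fixed and permeabilized. Alpha-tubulin immunofluorescence was imaged by high-content microscopy, with bidirectional fitting against DMSO and taxol as positive control.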

A short description of assay [6]: APR_HepG2_P-H2AX_24hr: Apredica 24-hour HepG2 Assay for H2AX Phosphorylation (AID 2282920). The settings on record: high-content imaging, actives raise or lower the signal. The gist of the method: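 HepG2 cells dosed 24 h at 0.39–200 uM (10 points, duplicate, 0.5% DMSO final). Formaldehyde-fixed and permeabilized, then immunostained for phospho-H2A.x with Hoechst. Fluorescence quantified by high-content imaging, fitted bidirectionally versus DMSO.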

The nature of assay [7]: APR_HepG2_StressKinase_72hr: Apredica 72-hour HepG2 Assay for Stress Kinase (AID 2282921). The settings on record: HepG2 stress kinase (phospho-c-Jun) imaging, actives raise or lower the signal. In short, it runs like this:
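Dose 0.39–200 uM (10 pts, duplicate), 0.5% DMSO; 72 h; fix 3.7% formaldehyde 30 min RT; Triton permeabilize; anti-phospho-c-Jun/Cy3 + Hoechst 60 min RT; image 20x; fit gain/loss vs DMSO.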

Assay [8] can be described thus: APR_HepG2_StressKinase_24hr: Apredica 24-hour HepG2 Assay for Stress Kinase (AID 2282922). The note with it: HepG2 stress kinase (phospho-c-Jun) imaging, actives raise or lower the signal. In short, it runs like this:
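HepG2 cells exposed 24 h to 0.39–200 uM compound in duplicate (0.5% v/v DMSO final). Cells fixed in 3.7% formaldehyde, permeabilized and immunostained for phospho-c-Jun; read by high-content fluorescence imaging, fitted bidirectionally against DMSO.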

Assay [9] is described as follows: APR_HepG2_p53Act_72hr: Apredica 72-hour HepG2 Assay for p53 Activation (AID 2282923).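 Also: average cellular p53 protein immunofluorescence intensity in HepG2 cells.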 The note with it: high-content imaging, actives raise or lower the signal. The gist of the method:
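10-pt conc. 0.39–200 uM, duplicate, 0.5% DMSO; 72 hr exposure; 3.7% formaldehyde fix, 0.5% Triton perm; sheep anti-p53/Cy5 + Hoechst; ArrayScan 20x, 6 images/well; gain/loss fit vs DMSO.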

A short description of assay [10]: APR_HepG2_MitoMass_72hr: Apredica 72-hour HepG2 Assay for Mitochondrial Mass (AID 2282924).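 Also: MitoTracker Red CMXRos stain intensity per cell imaged as mitochondrial mass.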 The note with it: high-content imaging, actives raise or lower the signal. The gist of the method: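 HepG2 cells dosed 72 hr at 0.39–200 uM (0.5% DMSO), in duplicate. MitoTracker Red CMXRos 250 nM loaded 30 min before formaldehyde fixation; high-content fluorescence imaging, bidirectional fit versus DMSO.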

Assay [11] is described as follows: APR_HepG2_NuclearSize_72hr: Apredica 72-hour HepG2 Assay for Nuclear Size (AID 2282925). The note with it: high-content imaging, actives raise or lower the signal. The gist of the method: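 HepG2 cells dosed 72 h at 0.39–200 uM (10 concentrations, duplicate) in 0.5% v/v DMSO final. Fixed, Hoechst 33342-stained nuclei imaged; nuclear diameter measured by automated image analysis. Bidirectional fit versus DMSO.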

Assay [12] is described as follows: ATG_CRE_CIS: Attagene CIS-FACTORIAL HepG2 Assay for human cAMP Responsive Element (CRE) binding protein 3 (AID 2282926). The settings on record: HepG2 CRE cis-reporter, Attagene multiplexed mRNA; actives raise or lower the signal. The gist of the method: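 HepG2 cells transiently transfected with cis-element-driven multiple reporter transcription units; CRE reporter mRNA measured 24 h after dosing by RT-PCR, 6-FAM labelling, HpaI digestion and capillary electrophoresis. Bidirectional fit versus DMSO baseline.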

Assay [13] concerns the target CCAAT/enhancer-binding protein beta (Homo sapiens) (UniProt P17676). Kind of assay: ATG_C_EBP_CIS: Attagene CIS-FACTORIAL HepG2 Assay for human CCAAT/Enhancer Binding Protein (C/EBP) beta (AID 2282927). The note with it: HepG2 Attagene cis-factorial transcription factor reporter; actives raise or lower the signal. The gist of the method:
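HepG2 transiently transfected with multiplexed reporter units under cis-regulatory promoters reporting endogenous C/EBPb activity. After 24 h exposure, reporter mRNA assayed by RT-PCR, fluorescent labelling, HpaI digestion and capillary electrophoresis; bidirectional fitting versus DMSO.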

The nature of assay [14]: ATG_CMV_CIS: Attagene CIS-FACTORIAL HepG2 Assay for human CMV (Internal Marker) (AID 2282928).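 Also: endpoint acts as a background internal control marker rather than a target.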 The settings on record: HepG2 CMV promoter reporter, transcription factor profiling; actives raise or lower the signal. In short, it runs like this:
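Cell system: HepG2, transiently transfected multiple reporter units under cis promoters. Exposure: 24 h. Detection: RT-PCR, FAM labeling, HpaI digestion, capillary electrophoresis. Analysis: bidirectional, DMSO baseline.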

Assay [15] is described as follows: ATG_DR4_LXR_CIS: Attagene CIS-FACTORIAL HepG2 Assay for human Liver X Receptor (LXR), DR4 submotif (AID 2282929). The note with it: HepG2 Attagene DR4 cis-reporter, mRNA transcription; actives raise or lower the signal. The gist of the method: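 Cells were transfected with multiple reporter transcription units, exposed to chemicals for 24 hours, then lysed for RNA. Reporter mRNA induction was measured by RT-PCR with capillary electrophoresis detection and fitted in both directions relative to DMSO.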

Assay [16] concerns the target Aryl hydrocarbon receptor (Homo sapiens) (UniProt P35869). Briefly: ATG_Ahr_CIS: Attagene CIS-FACTORIAL HepG2 Assay for human Aryl Hydrocarbon Receptor (Ahr) (AID 2282930). The settings on record: HepG2 AhR cis-factorial reporter transcription; actives raise or lower the signal. The gist of the method: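 HepG2 cells transiently transfected with cis-element-driven multiplexed reporter units; endogenous AhR activity read as reporter mRNA 24 h after dosing, via RT-PCR, 6-FAM labelling, HpaI digestion and capillary electrophoresis. Bidirectional fit relative to DMSO.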

A short description of assay [17]: ATG_AP_2_CIS: Attagene CIS-FACTORIAL HepG2 Assay for human Activator Protein 2 (AP-2) (AID 2282932). The settings on record: HepG2 AP-2 cis-reporter, Attagene transcription factor profiling; actives raise or lower the signal. In short, it runs like this: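 HepG2 cells transiently transfected with cis-element reporter units and exposed for 24 h. Reporter mRNA measured by RT-PCR, FAM labelling, HpaI digestion and capillary electrophoresis. Changes in either direction fitted relative to DMSO.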

A short description of assay [18]: ATG_BRE_CIS: Attagene CIS-FACTORIAL HepG2 Assay for human Bone Morphogenetic Protein (BMP) Response Element (BRE) (AID 2282933). The settings on record: HepG2 BMP response element reporter, Attagene transcription factor profiling; actives raise or lower the signal. In short, it runs like this: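 Endogenous transcription factor activity read in transiently transfected HepG2 cells after 24 h chemical exposure. Bidirectional curve fitting against DMSO; readout is reporter transcript level by RT-PCR with capillary electrophoresis of labelled products.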

Assay [19] is described as follows: ATG_AP_1_CIS: Attagene CIS-FACTORIAL HepG2 Assay for human Activator Protein 1 (AP-1) (AID 2282931). The settings on record: HepG2 Attagene cis-factorial AP-1 reporter mRNA; actives raise or lower the signal. In short, it runs like this:
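Endogenous transcription-factor activity in human HepG2 liver cells is read through a cis-promoter reporter transcript, sampled 24 h after dosing. Detection uses RT-PCR with capillary electrophoresis; values come from bidirectional fitting relative to DMSO.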

In assay [20] the target is Retinoic acid receptor alpha (Homo sapiens) (UniProt P10276). Kind of assay: ATG_DR5_RAR_CIS: Attagene CIS-FACTORIAL HepG2 Assay for human Retinoic Acid Receptor Alpha (RARE), DR5 submotif (AID 2282934). The note with it: HepG2 Attagene cis-factorial RARE DR5 reporter, mRNA; actives raise or lower the signal. In short, it runs like this:
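HepG2 cells transiently transfected with multiplexed reporter units; DR5 cis-element drives reporter through endogenous transcription factors. After 24 h dosing, reporter mRNA quantified by RT-PCR, fluorescent labeling, HpaI digestion and capillary electrophoresis; bidirectional fitting versus DMSO.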

The source made the active and inactive calls. The calls were made as follows: active = hit-call score of the fitted dose curve at least 0.9, where 1 is the maximum; inactive = score below 0.9.

Chain of CCAAT/enhancer-binding protein beta (Homo sapiens) (P17676 whole entry, looked up): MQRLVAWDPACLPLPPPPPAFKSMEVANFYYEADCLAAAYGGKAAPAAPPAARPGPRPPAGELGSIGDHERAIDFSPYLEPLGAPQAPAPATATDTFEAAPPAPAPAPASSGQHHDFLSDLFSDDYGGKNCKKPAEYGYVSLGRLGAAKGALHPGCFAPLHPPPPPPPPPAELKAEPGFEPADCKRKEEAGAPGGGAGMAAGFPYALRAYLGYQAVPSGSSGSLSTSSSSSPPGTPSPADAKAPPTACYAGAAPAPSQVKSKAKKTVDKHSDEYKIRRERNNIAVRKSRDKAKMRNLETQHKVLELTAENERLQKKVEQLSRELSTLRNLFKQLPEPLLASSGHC
Chain of Aryl hydrocarbon receptor (Homo sapiens) (P35869 whole entry, looked up): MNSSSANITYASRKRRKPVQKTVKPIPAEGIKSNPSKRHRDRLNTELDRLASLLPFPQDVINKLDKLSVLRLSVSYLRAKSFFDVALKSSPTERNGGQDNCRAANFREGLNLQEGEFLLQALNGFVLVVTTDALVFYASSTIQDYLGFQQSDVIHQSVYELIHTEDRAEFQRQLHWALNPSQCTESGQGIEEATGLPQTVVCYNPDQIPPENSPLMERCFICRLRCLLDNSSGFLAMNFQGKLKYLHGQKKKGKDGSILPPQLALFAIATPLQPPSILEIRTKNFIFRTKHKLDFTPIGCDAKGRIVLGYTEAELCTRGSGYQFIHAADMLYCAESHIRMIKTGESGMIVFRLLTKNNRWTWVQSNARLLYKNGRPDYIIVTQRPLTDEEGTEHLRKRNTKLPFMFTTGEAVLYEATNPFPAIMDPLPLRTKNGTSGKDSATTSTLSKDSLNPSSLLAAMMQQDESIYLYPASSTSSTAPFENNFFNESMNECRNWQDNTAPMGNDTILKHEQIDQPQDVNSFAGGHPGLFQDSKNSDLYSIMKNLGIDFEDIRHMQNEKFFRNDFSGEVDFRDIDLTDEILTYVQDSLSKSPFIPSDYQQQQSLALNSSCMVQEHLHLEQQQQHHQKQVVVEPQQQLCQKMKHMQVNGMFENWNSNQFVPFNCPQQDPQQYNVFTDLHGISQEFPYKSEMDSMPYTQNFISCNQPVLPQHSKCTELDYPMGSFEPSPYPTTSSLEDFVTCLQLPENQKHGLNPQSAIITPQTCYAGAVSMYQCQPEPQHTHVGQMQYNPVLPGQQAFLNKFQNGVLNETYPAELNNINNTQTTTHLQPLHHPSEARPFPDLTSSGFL
Chain of Retinoic acid receptor alpha (Homo sapiens) (P10276 whole entry, looked up): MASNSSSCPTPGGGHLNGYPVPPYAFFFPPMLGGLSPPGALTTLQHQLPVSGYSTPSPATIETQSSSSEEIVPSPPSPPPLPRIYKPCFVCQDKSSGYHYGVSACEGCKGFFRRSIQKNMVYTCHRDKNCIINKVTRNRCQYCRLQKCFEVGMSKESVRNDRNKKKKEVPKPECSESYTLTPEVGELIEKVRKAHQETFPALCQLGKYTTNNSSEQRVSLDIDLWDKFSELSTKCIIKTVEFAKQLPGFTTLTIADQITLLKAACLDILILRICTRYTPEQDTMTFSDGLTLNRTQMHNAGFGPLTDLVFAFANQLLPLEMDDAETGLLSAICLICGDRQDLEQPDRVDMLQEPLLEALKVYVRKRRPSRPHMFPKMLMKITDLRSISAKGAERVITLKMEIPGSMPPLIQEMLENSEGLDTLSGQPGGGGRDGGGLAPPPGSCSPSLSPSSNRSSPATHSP

As to `CC(C)Nc1nc(Cl)nc(NC(C)C)n1`, the molecule was called inactive in [1], in [2], in [3], in assay [4], in assay [5] and in assay [6]. The outcome in [7], in assay [8], in assay [9], in [10], in [11] and in assay [12] was inactive. In addition, the outcome in assay [13], in assay [14], in assay [15], in assay [16], in assay [17] and in assay [18] was inactive.
On to `Nc1c(Cl)c(Cl)nc(C(=O)O)c1Cl`, for which the result in assay [1], in assay [2], in assay [3], in [4], in assay [5] and in [6] was inactive. Further, the outcome in assay [8], in assay [9], in assay [10], in [11], in assay [12] and in assay [13] was inactive. The result in assay [14], in assay [15], in assay [19], in [17] and in assay [18] was inactive. In addition, the AC50 in assay [16] is 31.3 µM (active).
As for `CCN(CC)c1nc(C)cc(OP(=S)(OC)OC)n1`, the outcome in assay [1], in assay [2], in assay [3], in assay [4], in [5] and in assay [6] was inactive. Besides, the molecule was called inactive in assay [7], in [8], in [9], in assay [10], in [11] and in [13]. Besides, the molecule was called inactive in [14], in assay [19], in assay [17], in assay [18] and in [20]. Besides, the AC50 in assay [12] is 21.9 µM (active); in assay [15] it was 50 µM (active); in assay [16], 30.7 µM (active).

The AC50 is the concentration at which the activity in the assay is half-maximal.
